Screening results deposited in PubChem by National Center for Advancing Translational Sciences (NCATS).
ALDH1A1 block – qHTS Assay for Inhibitors of Aldehyde Dehydrogenase 1 (ALDH1A1); Aldehyde dehydrogenase 1A1 (Homo sapiens), P00352; Purified ALDH1A1, NADH fluorescence, propionaldehyde substrate; Potency, µM (titrated, usually from 75.3 µM), inactives show top-dose activity, negative = inhibition, actives largely listed as inhibitors; 220,000 compounds, 7.3% hits;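 note: potency is the fitted concentration of half-maximal effect; plate controls were no enzyme wells and a reference inhibitor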
IMPase cell inh – qHTS Assay for Identifying the Cell-Membrane Permeable IMPase Inhibitors. Inositol monophosphatase 1 (Rattus norvegicus), P97697. CHO-M1 cells, IP1 accumulation, HTRF TR-FRET ratio. inhibition (IP1 accumulation), % at 46.1 µM. 120,000 tested, under 10 active; active = well fitted curve in the direction sought with a large enough effect in the signal ratio, not every such curve was filed as active; inconclusive = small, poorly fitted or top-dose-only effect, or a change in a side signal; inactive = no such curve, though single readings can be large or run the other way; the % refers to the signal ratio;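 note: cells stimulated with carbachol in lithium chloride buffer; plate controls were DMSO basal wells for no effect and reference inhibitor wells for full effect; higher means more IMPase inhibition seen as more IP1 and lower FRET ratio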
Target sequence (P97697 whole entry, looked up): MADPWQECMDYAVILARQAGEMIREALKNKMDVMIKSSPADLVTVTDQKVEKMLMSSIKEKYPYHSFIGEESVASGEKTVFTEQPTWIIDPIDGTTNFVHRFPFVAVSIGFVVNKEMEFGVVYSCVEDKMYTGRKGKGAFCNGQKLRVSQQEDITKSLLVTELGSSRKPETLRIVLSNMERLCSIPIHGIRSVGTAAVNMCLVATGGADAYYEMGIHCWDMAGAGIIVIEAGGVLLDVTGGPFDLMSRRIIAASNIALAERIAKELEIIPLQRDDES
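Carbachol-driven Gq signalling in CHO-M1 cells (2000/well) generates IP1. Compounds that block IMPase raise IP1 and so reduce the FRET signal from Eu-anti-IP1 and d2-IP1 after a 10 min room-temperature lysis.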
HPGD inh – qHTS Assay for Inhibitors of HPGD (15-Hydroxyprostaglandin Dehydrogenase); 15-hydroxyprostaglandin dehydrogenase [NAD(+)] (Homo sapiens), P15428; purified HPGD, NADH fluorescence kinetic, PGE2 substrate; Potency, µM, inactives show at the highest dose activity change, negative = inhibition, actives largely listed as inhibitors; 150,000 compounds, 4.3% hits; AID 894, 2007; note: potency is the fitted concentration of half-maximal effect
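20 nM HPGD preincubated 15 min at room temperature with compound in 50 mM Tris-HCl pH 8, 0.01% Tween 20. Started with 1 mM NAD+ and 30 uM prostaglandin E2; NADH fluorescence (360/450 nm) read 5 times over 30-s intervals, last minus first.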
The depositor's hits bear a star; [ ] = another dose, or the depositor's remark. The list is not random: actives were taken first. Their share in the collection is about 9%. Unless noted, calls come from the whole dose curve; as a rule, active = well fitted inhibition curve with a large enough effect (not every such curve was filed as active); inconclusive = small, poorly fitted or top-dose-only effect, or another doubt; inactive = no such curve, though single readings can be large or run the other way. Unless noted, % is set by controls: 0 for no effect and ±100 for the full control effect.

Screening COc1cc2c(cc1OC)C(C(=O)c1ccc(OC)c(OC)c1O)=NCC2 returned ALDH1A1 block -7% and HPGD inh inconclusive.
`CN(C(=O)COC(=O)CCc1c[nH]c2ccccc12)C(c1ccccc1)c1ccccc1` gave ALDH1A1 block 3%, IMPase cell inh 11 and HPGD inh -21%.
Cc1ccc(-c2nc3cc(NC(=O)c4cc(Br)ccc4Cl)ccc3o2)cc1 was read as IMPase cell inh 5.
For Cn1c(=O)[nH]c(=O)c2c1nc(CN1CCN(c3ccc(F)cc3)CC1)n2CCCc1ccccc1 the results were ALDH1A1 block 3%, IMPase cell inh -5 and HPGD inh -8%.
COc1ccc(C)cc1NC(=O)CNc1ccccc1CN(C)C1CCCCC1 was read as ALDH1A1 block 20µM*.
Screening CC(C)OC(=O)c1c2c(n3ccccc13)C(=O)c1ccccc1C2=O returned ALDH1A1 block inconclusive, IMPase cell inh -10 and HPGD inh -13%.
Screening COc1ccc(CCNC(=O)CSc2ccc(-c3ccco3)nn2)cc1 returned ALDH1A1 block 3.2µM*.
Screening CC(=O)N1CCc2cc(S(=O)(=O)CCC(=O)N3CCN(C(=O)c4ccco4)CC3)ccc21 returned ALDH1A1 block 32µM*, IMPase cell inh -8 and HPGD inh -10%.
CNc1nc(-c2ccc3c(c2)CCN3C(=O)c2ccccc2C)cs1 was read as ALDH1A1 block 13µM*.
COc1ccc(Nc2ncnc3c2cnn3Cc2ccccc2)cc1OC was read as ALDH1A1 block 8.9µM* and IMPase cell inh 19.
CCOc1ccccc1NC(=O)C(OC(=O)c1ccc(CC)cc1)c1ccccc1 (stereo not drawn) was read as ALDH1A1 block inconclusive and HPGD inh -4%.
Screening COc1ccccc1Oc1cc(-n2nc(C)cc2C)ncn1 returned ALDH1A1 block inconclusive and HPGD inh -5%.
`O=c1cc(NCCc2ccccc2)c2ccccc2o1` gave ALDH1A1 block -7%.
Screening Cc1onc(-c2ccccc2)c1C(=O)N1CCCSC1=Nc1ccccc1 returned ALDH1A1 block 11µM*, IMPase cell inh 7 and HPGD inh -20%.
For Cc1ccc(C(=O)Nc2ccc3oc(-c4ccncc4)nc3c2)c(Cl)c1 the results were IMPase cell inh 8.
Screening Cc1cccc(-n2nnnc2SCC(=O)c2cc(C)n(Cc3ccco3)c2C)c1 returned ALDH1A1 block 18µM*, IMPase cell inh -4 and HPGD inh -8%.
`CCc1nc2nc(C)cc(Nc3ccc(OC)cc3)n2n1` gave IMPase cell inh 7.
Cc1oc(-c2ccccc2)cc1C(=O)Nc1ccccc1 was read as ALDH1A1 block 6%, IMPase cell inh 1 and HPGD inh -11%.
For CCOc1cc(C=C2C(=O)c3ccccc3C2=O)ccc1OCC(=O)Nc1ccc(C)cc1 the results were ALDH1A1 block 15µM* and IMPase cell inh -25.
Screening COc1ccc(-c2cc(C(F)(F)F)nc(SCC(=O)NC(C)c3ccccc3)n2)cc1 (stereo not drawn) returned IMPase cell inh 3.
Nc1cc(C(=O)O)ccc1N1CCCCCC1 was read as ALDH1A1 block 0%, IMPase cell inh 5 and HPGD inh -9%.
Screening Cc1oc(-c2ccccc2Cl)nc1CSCC(=O)N1CCCC1 returned ALDH1A1 block inconclusive, IMPase cell inh 0 and HPGD inh -16%.
Screening COc1ccc(C(=O)/C=C2/Sc3cc4c(cc3N2C)OCO4)cc1 returned ALDH1A1 block inconclusive and IMPase cell inh 0.
Screening COc1ccc(O)c(C(=O)c2cnn(C(=O)c3cc(C)oc3C)c2)c1 returned ALDH1A1 block 3.5µM*, IMPase cell inh -8 and HPGD inh -15%.
COc1cc(C)c(NC(=S)Nc2ccc(Cl)c(Cl)c2)cc1OC was read as ALDH1A1 block 8.9µM*, IMPase cell inh 7 and HPGD inh 16µM*.
O=C(CCCN1C(=O)c2cccc3cccc(c23)C1=O)Nc1ccon1 was read as ALDH1A1 block -1%.
COc1ccc(CC2(CO)CCN(CC3=Cc4cc(Cl)ccc4OC3)CC2)cc1 was read as ALDH1A1 block 16%.
For CCN(CC)C[C@@H]1CCCCN1CC(=O)N1c2ccccc2C(=O)Nc2cccnc21 the results were ALDH1A1 block 8%, IMPase cell inh 15 and HPGD inh -2%.
Screening CCOC(=O)[C@]1(C(NC(=O)OC)c2ccco2)CCCC1=O (stereo partly drawn) returned ALDH1A1 block -3%[13.5 µM].
